Measurements reported in PubChem BioAssay (NCATS).
Results filed as inconclusive are left out. Active and inactive are the calls of the source. Calls follow the shape of the dose curve; as a rule, active = well fitted inhibition curve with a large enough effect; inconclusive = small, poorly fitted or top-dose-only effect, or effect the other way; inactive = flat fitted curve, though single readings scatter.

test: qHTS for Inhibitors of Plasmodium falciparum (CP250) proliferation (AID 504320); conditions: P. falciparum CP250 in erythrocytes, SYBR Green DNA, 72 h; series mostly up to 6.7 µM; activity change, negative = inhibition: at the top concentration
Text: Plasmodium falciparum is a virulent malarial parasite that kills 1-2 million people worldwide each year. Malaria not only inflicts tremendous suffering and morbidity on the human population, but has dramatically influenced the course of civilization with profound sociological and economic implications (Shah, S. 2010). Transmitted by mosquitoes, the sporozoite form of the parasite enters the blood stream to infect hepatocytes, where they become merozoites that infect red blood cells (erythrocytes). Within erythrocytes, merozoites begin a […] cycle of growth and division, after which the parasite is released to infect new red blood cells. Gametocytes, which form within erythrocytes as well, circulate in the bloodstream and are ingested by the mosquito, thereby completing the life cycle (see CDC website). To profile malarial lines for differential chemical responses and to identify inhibitors of malarial growth, an assay that measures P. falciparum growth and replication within erythrocytes was employed. This assay uses a DNA binding fluorescent dye (SYBR Green) to detect parasite DNA following cell lysis. Because mature erythrocytes lack DNA, only Plasmodium-derived DNA is detected. The P. falciparum line cp250, derived from a malarial isolate from Cambodia, (Mu, J., et al. 2010) was added to the panel of lines, Dd2, HB3, 7G8 and GB4 in this study. Laboratory of Assay Development and Screening Technology [ADST] and NIH Chemical Genomics Center [NCGC] Boston University, Chemistry Department, Center for Chemical Methodology and Library Development [CMLD-BU] NIH National Institute of Allergy and Infectious Diseases [NIAID]
ADST Assay Protocol Summary: The 1536-well SYBR Green viability assay was based on the method of Bennett et al (2004) and described previously in 1536-well format (Yuan J., et al. 2009). For screening 3 ul culture medium was dispensed into 1536 well black clear bottom plates (Aurora Biotechnologies) using a Multidrop Combi (Thermo Fisher Scientific Inc.), 23 nL compounds in DMSO were added by a pin transfer (Cleveland, P.H. and Koutz, P.J, 2005) using a pin tool-based delivery system (Kalypsys), and 5 ul of erythrocytes infected with P. falciparum one of five lines (cp250, Dd2, HB3, 7G8 or GB4, 0.3% parasitemia, 2.5% hematocrit final concentration) were added. The plates were incubated at 37C in a humidified incubator in 5% CO2 for 72 h, and 2 ul lysis buffer (20 mM Tris HCl, 10 mM EDTA, 0.16% saponin, 1.6% triton X, 10X SYBR Green I (supplied as 10,000X final concentration by Invitrogen) was added to each well. The plates were mixed for 25 sec with gentle shaking and incubated overnight at room temperature in the dark. The following morning, fluorescence intensity at 485(14) nm excitation and 535(25) nm emission wavelengths was measured on an EnVision (Perkin Elmer) plate reader. Plate reads were normalized relative to the control inhibitor (0.29 uM artemisinin) and vehicle (DMSO) wells present on each plate and then corrected by an algorithm using vehicle-only control plates at the beginning and end of the compound plate stack. References Shah, S. (2010). The Fever: how malaria has ruled humankind for 500,000 years. New York, Sarah Crichton Books. CDC web site, http://www.cdc.gov/malaria/about/biology/index.html Mu, J., Myers, R.A., Jiang, H., Liu, S., Ricklefs, S., Waisberg, M., Chotivanich, K., Wilairatana, P., Krudsood, S., White, N.J., et Plasmodium falciparum genome-wide scans for positive selection, recombination hot spots and resistance to antimalarial drugs Nature Genetics 2010, 42, pp 268-271 Bennett TN, Paguio, M., Gligorijevic, B., Seudieu, C., Kosar, A. D., Davidson, E., and Roepe, P. D. Novel, rapid, and inexpensive cell-based quantification of antimalarial drug efficacy Antimicrobial Agents Chemother. 2004, 48(5): pp 1807-10 Yuan J, Johnson RL, Huang RL, Wichterman J, Jiang HY, Hayton K, Fidock DA, Wellems TE, Inglese J, Austin CP, Su XZ. […]

Activity change, negative = inhibition, inactive:
COCCN1C(=O)NC(c2ccc(Br)cc2)C(C(C)=O)=C1C (stereo not given) 4.54%, COc1cccc([C@@H]2Oc3ccc(Br)cc3C[C@@H]2OC(=O)N[S+](=O)([O-])c2ccc(C)cc2)c1 1.98%, COC(=O)CCC(=O)OC1(C)C(=O)C=C2C=C(C3CC3)OC=C2C1=O (stereo not given) 3.35%, CCN1C(=NCCc2cccnc2)N[C@H](CCc2ccccc2)[C@H](C(=O)OC)[C@H]1C 0.586%, CC1=C[C@@H](COc2ccccc2)O[C@@]2(C1)C(=O)N(Cc1ccccc1)c1ccccc12 -9.96%, Cc1ccc2[nH]c3nc(CCCn4ccnc4-c4ccccc4)nnc3c2c1 -4.76%, COC(=O)[C@H]1[C@@H](c2ccccc2)NC(=O)N(Cc2ccccc2)[C@@H]1C -2.95%, CC12C=C(C=Cc3ccccc3)C(C)(C1)C(c1ccccc1)CC2=O (stereo not given) 6.29%, CC(C)[C@@H](OCc1ccccc1)[C@H](C)C=NO[C@H](C)c1cn([C@@H]2COC[C@@H]2O)nn1 11.3%, CCC=C1C(=O)[C@]2(C(=O)c3ccccc3)C[C@H]3CCC(CCC)(C2=O)[C@@]13OC -7.1%, COc1ccc([C@]23Cc4ccccc4[C@H](O2)c2c(cc(C)n(Cc4ccccc4)c2=O)O3)cc1 -10.8%, COC(=O)[C@H]1[C@@H](c2ccccc2)NC(=O)N(CCc2cc(OC)c(OC)c(OC)c2)[C@@H]1C -2.11%, Cc1c(O)c(=O)c2ccccc2n1C -0.987%, C#CCCCON=C1C[C@@H](O)[C@H](O)[C@H]2[C@@H]3C(=O)N(Cc4ccccc4)C(=O)[C@@H]3CC[C@H]12 0.443%, COC(=O)[C@H](C=C[C@H](C)Cc1cc(Br)cc(OCc2ccccc2)c1OC)OCc1ccccc1 -0.683%, CC12C=C(C=Cc3ccc(C(F)(F)F)cc3)C(C)(C1)C(c1ccc(C(F)(F)F)cc1)CC2=O (stereo not given) -4.63%, C=CC[C@@H]1C=C[C@H](ON=C[C@@H](N[S+](=O)([O-])c2ccc(C)cc2)[C@H](C)C=CCC(=O)OC)[C@H](CO)O1 5.8%, COC(=O)C1=C(C)N(Cc2ccco2)C(=O)NC1c1ccc(Br)cc1 (stereo not given) -1.76%, C=CC[C@](C)(Nc1ccc(OC)cc1)C(=O)OCC -3.65%, CCOC(=O)C1=NO[C@@]2(C=C(Br)C(=O)[C@H]3O[C@H]32)C1 1.37%, COc1ccc(O[C@H]2C=C[C@@H](c3ccccc3)O[C@H]2COC(=O)CCC(C)=NOCC[C@@H]2C=C[C@H](OC(C)=O)[C@@H](COC(C)=O)O2)cc1 2.36%, C=CC[C@@H]1C=CC(ON=C(C)CCC(=O)OC[C@H]2O[C@H](C#Cc3ccccc3)C=C[C@H]2Oc2ccc(C)cc2)[C@H](CO)O1 (stereo not given in full) -0.637%, COC(=O)c1ccc(CN2C(=O)[C@]3(OCCC=C[C@@H]3C)c3ccccc32)cc1 0.727%, OC[C@H]1O[C@H](C#Cc2ccccc2)C=C[C@@H]1O -0.72%, COC(=O)C1C[C@@]23C(=NN=C(SC)C2N(C)c2ccc(OC)cc23)N1C(C)=O (stereo not given in full) 3.24%, CC(CCN1CCc2nc(-c3ccccc3)c(-c3ccccc3)cc2C1)=NOC[C@@H](O)COCc1ccco1 0.66%, CCN1C(=NCc2ccc3c(c2)OCO3)N[C@@H](c2ccccc2)[C@H](C(=O)OC)[C@H]1C -11.1%, C=CCOC(=O)NC(c1ccc(F)c(F)c1)C(C(C)=O)C(=O)OC (stereo not given) 3.91%, COc1cccc([C@@H]2NC(=O)CC=C[C@H](C)[C@H](c3cccc(OC)c3)NC(=O)CC=C[C@H]2C)c1 3.17%, COc1cc(C(CC2=C(c3ccccc3)Cc3ccccc32)NC(=O)C(F)(F)F)cc(OC)c1OC (stereo not given) -0.164%, CCC(C)CN1C(=O)NC(CCc2ccccc2)C(C(C)=O)=C1C (stereo not given) 1.34%, CC(C)(C)c1ccc(O[C@@H]2[C@H](O)CO[C@H]2C=CC#Cc2ccccc2)cc1 -16.3%, C=C(C)CO[C@H]1C=C[C@@H](c2ccccc2)O[C@H]1CO -2.04%, COc1ccc2c(c1)C(=O)[C@@H](OC(=O)NCCc1ccc(OC)c(OC)c1)[C@H](c1ccc(OC)c(Br)c1)O2 -1.29%

Potency, inactive:
COC(=O)CCC(=O)OC1(C)C(=O)C=C2C=C3CCCN3C=C2C1=O (stereo not given), COC(=O)CC1c2ccccc2C(Cc2ccc(OC)cc2)C(C)N1C(=O)OC (stereo not given), CCN1C(=O)N[C@@H](CCc2ccccc2)[C@@H](C(=O)OC)[C@H]1C, CC1(OC(=O)CCc2ccccc2)C(=O)C=C2C=C(c3ccc(C#N)cc3)N(CC3CC3)C=C2C1=O (stereo not given), COC(=O)c1ccc(CN2C(=O)C3(CC(C)=C[C@@H](C)O3)c3c(Br)cccc32)cc1 (stereo not given in full), C[C@H]1C[C@@H](C)O[C@@]2(C1)C(=O)Nc1ccccc12
